Source: PubChem BioAssay (Tox21)
Results filed as inconclusive are left out. The source made the active and inactive calls. Unless noted, the call rests on the fitted dose curve; in most records, active means well fitted curve in the direction sought with a large enough effect in the repeat runs; inconclusive means weak or mixed curves; inactive means no such curve, though single readings can be large; an effect the other way counts as inactive or inconclusive.

Assays:
[1] = qHTS assay to identify small molecule agonists of the NFkB signaling pathway (AID 1159509; active means well fitted curve in the direction sought with a large enough effect in the signal ratio in the repeat runs, not every such curve was filed as active; the % refers to the signal ratio; further: series mostly up to about 61 µM; on the % scale 0 is the no-effect control and ±100 the full control effect)
Summary of the method: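 Agonist activity was read as beta-lactamase-driven FRET change (460 and 530 nm emission, 405 nm excitation) following 1.5 hr substrate loading at room temperature. Beforehand, ME-180 NFkB-bla reporter cells were treated with compounds for 5 hr at 37 C.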

[2] = qHTS assay to identify small molecule agonists of the NFkB signaling pathway - cell viability counter screen (AID 1159515; calls by dose curve; further: series mostly up to about 61 µM; on the % scale 0 is the no-effect control and ±100 the full control effect; nearly all actives have a fitted effect of over 55% in size)
Summary of the method: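 Cells are seeded (2,000 NFkB-bla ME-180 per well), rested overnight, and dosed with DMSO-dissolved compounds for 5 hr at 37 C. Viability is then read by CellTiter-Glo luminescence after 30 min at room temperature.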

[3] = qHTS assay to identify small molecule agonists of the endoplasmic reticulum stress response signaling pathway (AID 1159516; active means well fitted activation curve with a large enough effect in the signal ratio in the repeat runs, not every such curve was filed as active; the % refers to the signal ratio; further: on the % scale 0 is the no-effect control and ±100 the full control effect)
Summary of the method: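 Cells are seeded at 1,500 per well and incubated overnight. Compounds in DMSO are added for 5 hr at 37 C, then beta-lactamase FRET substrate for 2 hr at room temperature, and fluorescence at 460 and 530 nm is measured.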

[4] = qHTS assay to identify small molecule antagonists of the retinoid-related orphan receptor gamma (ROR-gamma) signaling pathway - cell viability counter screen (AID 1159520); further: on the % scale 0 is the no-effect control and ±100 the full control effect; nearly all actives have a fitted effect of over 50% in size
Summary of the method: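 Tet-on ROR gamma CHO cells were given compounds for 2 hr, then doxycycline hyclate at 1 uM final, and incubated 16 hr at 37 C. Viability was measured as ATP content by CellTiter-Glo luminescence.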

[5] = target: Nuclear receptor ROR-gamma (Homo sapiens) (UniProt P51449); test: qHTS assay to identify small molecule antagonists of the retinoid-related orphan receptor gamma (ROR-gamma) signaling pathway (AID 1159521;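 further: CHO cells with doxycycline inducible ROR-gamma driving an RORE luciferase reporter; top concentration of the series differs between compounds; on the % scale 0 is the no-effect control and ±100 the full control effect; nearly all actives have a fitted effect of over 50% in size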)
Summary of the method: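 CHO Tet-on RORγ, RORE-luc reporter. Cpd 2 h pre-incubation, then dox hyclate 1 uM final, 16 h, 37 C/5% CO2. ONE-Glo luminescence; decrease = antagonist.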

[6] = qHTS assay to identify small molecule agonists of the AP-1 signaling pathway - cell viability counter screen (AID 1159525; calls by dose curve; further: nearly all actives have a fitted effect of over 55% in size)
Summary of the method: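 Same-well cytotoxicity counter screen of the Tox21 10K library in ME-180 cells. The readout is ATP-dependent luminescence after 5 h compound treatment. Data are normalised to DMSO and tetra n-octyl ammonium bromide controls.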

[7] = qHTS assay to identify small molecule agonists of the AP-1 signaling pathway (AID 1159526; calls by dose curve; further: on the % scale 0 is the no-effect control and ±100 the full control effect)
[8] = target: Retinoic acid receptor RXR-alpha (Homo sapiens) (UniProt P19793); test: qHTS assay to identify small molecule agonists of the RXR signaling pathway (AID 1159527; calls by dose curve; further: on the % scale 0 is the no-effect control and ±100 the full control effect; nearly all actives have a fitted effect of over 35% in size)
Retinoic acid receptor RXR-alpha (Homo sapiens), sequence (P19793 whole entry, looked up): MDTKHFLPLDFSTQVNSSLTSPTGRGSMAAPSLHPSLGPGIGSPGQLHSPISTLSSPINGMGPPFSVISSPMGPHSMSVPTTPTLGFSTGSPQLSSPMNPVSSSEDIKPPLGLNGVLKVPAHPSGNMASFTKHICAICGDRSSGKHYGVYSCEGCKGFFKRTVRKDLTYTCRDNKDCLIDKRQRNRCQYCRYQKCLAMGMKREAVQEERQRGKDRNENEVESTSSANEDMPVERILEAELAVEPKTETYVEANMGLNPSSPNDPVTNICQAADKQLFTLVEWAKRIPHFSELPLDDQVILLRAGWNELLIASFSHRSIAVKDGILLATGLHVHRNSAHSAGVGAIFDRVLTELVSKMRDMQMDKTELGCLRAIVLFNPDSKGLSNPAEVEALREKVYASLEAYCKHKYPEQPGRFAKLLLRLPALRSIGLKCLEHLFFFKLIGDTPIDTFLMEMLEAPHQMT
Summary of the method: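 Read-out: beta-lactamase FRET ratio (405 nm excitation, 460 and 530 nm emission) after 2 hr substrate loading at room temperature. Cells were RXR-alpha-UAS-bla HEK 293T treated with compounds for 16 hr in 2% charcoal-stripped FBS medium.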

[9] = qHTS assay to identify small molecule agonists of the RXR signaling pathway - cell viability counter screen (AID 1159529); further: series mostly up to about 77 µM; on the % scale 0 is the no-effect control and ±100 the full control effect; nearly all actives have a fitted effect of over 50% in size
Summary of the method: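 HEK 293T RXRa-bla cells, 2% CS-FBS; 5 h settle; cpd 16 h 37 C, 5% CO2; CellTiter-Glo 30 min RT, luminescence. Tetraoctyl ammonium bromide as positive control.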

[10] = qHTS assay to identify small molecule antagonists of the retinoid acid receptor (RAR) signaling pathway - cell viability counter screen (AID 1159551); further: on the % scale 0 is the no-effect control and ±100 the full control effect; nearly all actives have a fitted effect of over 35% in size
Summary of the method: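 Cells (C3RL4) are plated, incubated overnight, dosed with compound in DMSO, then given retinol at 1 uM final. After 6 h at 37 C, CellTiter-Glo is added and luminescence read following 30 min at room temperature.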

[11] = qHTS assay to identify small molecule antagonists of the retinoic acid receptor (RAR) signaling pathway (AID 1159552; further: on the % scale 0 is the no-effect control and ±100 the full control effect; nearly all actives have a fitted effect of over 50% in size)
Summary of the method: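 Cells of the C3RL4 line were seeded, incubated overnight, then dosed with compounds in DMSO followed immediately by retinol (1 uM final). Six hours later luciferase detection reagent went in; signal was measured after 30 min at RT.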

[12] = qHTS assay to identify small molecule agonists of the retinoic acid receptor (RAR) signaling pathway (AID 1159553); further: on the % scale 0 is the no-effect control and ±100 the full control effect
Summary of the method: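 Seed C3RL4 reporter cells at 1,000 per well and incubate overnight at 37 C. Add compounds in DMSO, incubate 6 hr. Add luciferase reagent, wait 30 min at room temperature, read luminescence.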

[13] = qHTS assay to identify small molecule antagonists of the vitamin D receptor (VDR) signaling pathway - cell viability counter screen (AID 743225)
Summary of the method: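 Read-out: CellTiter-Glo luminescence measured 30 min after reagent addition at room temperature. Cells were VDR-bla HEK 293T exposed 16 h at 37C, 5% CO2, to compound with 3 nM final calcitriol agonist.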

CCc1ccc(C)cc1
inactive: outcome [1] | Potency [2] | Potency [3] | Potency [4] | Potency [5] | Potency [6] | outcome [7] | Potency [8] | Potency [9] | Potency [10] | Potency [11] | Potency [12]

O=C(O)CCS
inactive: outcome [1] | Potency [2] | Potency [3] | Potency [4] | Potency [5] | Potency [6] | outcome [7] | Potency [8] | Potency [10] | Potency [11] | Potency [12]

CN=C(N)NC(=O)Nc1c(C)cccc1C
inactive: Potency [13] | outcome [1] | Potency [2] | Potency [3] | Potency [4] | Potency [5] | Potency [6] | outcome [7] | Potency [8] | Potency [9] | Potency [10]

O=c1[nH][nH]c(=O)c2cc([N+](=O)[O-])ccc12
inactive: Potency [13] | outcome [1] | Potency [2] | Potency [3] | Potency [4] | Potency [5] | Potency [6] | outcome [7] | Potency [8] | Potency [9] | Potency [10]

CCC(CO)(CO)CO
inactive: Potency [13] | outcome [1] | Potency [2] | Potency [3] | Potency [4] | Potency [5] | Potency [6] | outcome [7] | Potency [8] | Potency [9] | Potency [10] | Potency [11] | Potency [12]

BrC(Br)C(Br)Br
inactive: Potency [13] | outcome [1] | Potency [2] | Potency [3] | Potency [4] | Potency [5] | Potency [6] | outcome [7] | Potency [8] | Potency [9] | Potency [10] | Potency [11] | Potency [12]

CCN(CC)CC(=O)Nc1c(C)cccc1C(=O)OC
inactive: Potency [13] | outcome [1] | Potency [2] | Potency [3] | Potency [4] | Potency [5] | Potency [6] | outcome [7] | Potency [8] | Potency [9] | Potency [10]

Cc1cccc2sc(N)nc12
inactive: Potency [13] | outcome [1] | Potency [2] | Potency [3] | Potency [4] | Potency [5] | Potency [6] | outcome [7] | Potency [8] | Potency [9] | Potency [10] | Potency [11]

CCCCCCCCCCCCCOC(=O)CCSCCC(=O)OCCCCCCCCCCCCC
inactive: Potency [13] | outcome [1] | Potency [2] | Potency [3] | activity, negative = cytotoxicity [4] 0.433% [at 19 µM] | activity change, negative = inhibition [5] -3.96% [at 19 µM] | viability change, negative = cytotoxic [6] -10.6% [at 15.8 µM] | activation [7] -14.2% [at 15.8 µM] | activation [8] 4.41% [at 15.8 µM] | activity change, negative = cytotoxicity [10] 3.2% [at 19 µM] | activity, negative = inhibition [11] -11.1% [at 19 µM] | Potency [12]

Nc1ccc(S(=O)(=O)NCc2ccccc2)cc1
inactive: outcome [1] | Potency [2] | Potency [3] | Potency [4] | Potency [5] | Potency [6] | outcome [7] | Potency [8] | Potency [9] | Potency [10] | Potency [11] | Potency [12]
